# Experimental data as given in PubChem BioAssay AID1347076 (National Center for Advancing Translational Sciences (NCATS), 2019).
# Hit rate of the full screen: of about 400,000 compounds, about 13,000 (3.2%) were called active. Inconclusive results (about 18%) are left out. Calls come from the whole dose curve; as a rule, active = well fitted cell-killing curve with a large enough effect; inconclusive = small, poorly fitted or top-dose-only effect, or effect the other way; inactive = flat fitted curve, though single readings scatter. The list comes from a sample in which actives are over-represented; it also holds similar structures and randomly drawn compounds.
# Assay: qHTS assay for MDR1-selective chemotherapeutics: Primary screen using the drug-selected MDR subline cells KB-V1; note: nearly all actives have a fitted effect of over 60% in size
# Conditions: KB-V1 MDR cells viability, CellTiter-Glo, 72 h; series mostly up to 46.1 µM; activity change, negative = cytotoxicity: at the top concentration
# In short: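 Cells of the MDR subline KB-V1 are plated, dosed with compound at multiple concentrations, and incubated 72 h at 37 degrees C; CellTiter-Glo is then added and luminescence read after 10 min.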
# % is set by controls: 0 for no effect and ±100 for the full control effect; potency is the fitted concentration of half-maximal effect.
SMILES,"activity change, negative = cytotoxicity",Potency
CN(C)C(CNC(=O)Cc1ccc([N+](=O)[O-])cc1)c1ccccc1 (stereo not given),-10.5% (inactive),–
O=C(COc1ccc(S(=O)(=O)N2CCCC2)cc1[N+](=O)[O-])N1CCCCC1,-20.5% (inactive),–
COc1ccc(C(=O)NC2CC2)cc1OC1CCN(C/C=C/c2ccccc2)CC1,–,16.4 µM (active)
N#Cc1c(-c2ccccc2)nc(SCc2cccc(C(F)(F)F)c2)[nH]c1=O,2.26% (inactive),–
Cc1ccc(C(=O)Nc2nc(-c3ccccc3)ns2)cc1,-0.0266% (inactive),–
Cc1cccc(-c2cnc(C(O)c3ccc4ccccc4c3)[nH]2)c1 (stereo not given),-2.55% (inactive),–
COc1ccccc1CNc1nccn(-c2ccc(F)cc2)c1=O,5.14% (inactive),–
CNC(=O)c1ccc(CN(C)C(=O)c2cc(C3CC3)nc3c2cnn3C(C)C)cc1,-2.66% (inactive),–
CCn1c(/C=C/c2ccc([N+](=O)[O-])o2)nc2ccccc2c1=O,–,5.17 µM (active)
CCOC(=O)C1CCCN(C(=O)c2cccc(S(=O)(=O)N3CCOCC3)c2)C1 (stereo not given),-5.97% (inactive),–
COc1ccc(C(=O)NNC(=S)NC(=O)c2ccccc2[N+](=O)[O-])cc1,0% (inactive),–
Clc1ccccc1CSc1nncn2c1cc1occc12,-18.7% (inactive),–
CCN(CC)CCNc1ncnc2c1cnn2-c1cc(Cl)ccc1C,-1.34% (inactive),–
Cc1ccccc1Nc1nnc(SCC(=O)c2cc3ccccc3o2)s1,0% (inactive),–
CC1=NN(C(=O)Cc2ccc(C)cc2)C(O)(c2cccnc2)C1 (stereo not given),0.391% (inactive),–
COC(=O)C1NN=C(C(=O)c2ccc(Br)cc2)C1c1cccc(Br)c1 (stereo not given),–,23.1 µM (active)
Cc1nc2ccccc2nc1CC(O)(c1ccccc1)c1ccccc1,-13.9% (inactive),–
Cc1cc2c(C)nc(N/N=C/c3ccccc3)nc2o1,–,23.1 µM (active)
C[C@@H]1CN([C@H](C)CO)S(=O)(=O)c2ccc(C#C[C@@H](C)O)cc2O[C@@H]1CN(C)Cc1ccc(-c2ccccc2)cc1,-1.21% (inactive),–
CC(C)(C)OC(=O)N(Cc1ccco1)S(=O)(=O)c1ccccc1Br,-12.2% (inactive),–

SMILES,"activity change, negative = cytotoxicity",Potency
O=C(Nc1ccc(-c2nnc(-c3ccccc3)o2)cc1)C1CCCO1 (stereo not given),–,8.2 µM (active)
CC(C)S(=O)(=O)c1csc(NC(=O)Nc2ccc(Cl)cc2)c1Cl,–,20.6 µM (active)
COc1ccc2nc(-c3ccccn3)ccc2c1,-15.3% (inactive),–
COc1cc2c(cc1OC)CN(C(=O)c1cc(=O)c3ccccc3o1)CC2,–,2.91 µM (active)
CC(NC(=O)c1ccccc1F)c1cccc2ccccc12 (stereo not given),-13.6% (inactive),–
CCCNC(=O)C1(C)CCCN(Cc2cccc(C(F)(F)F)c2)C1 (stereo not given),3.51% (inactive),–
OC[C@@H]1CN(Cc2ccc(F)cc2)C[C@H](n2cnc3c(NC4CCCC4)ncnc32)O1,0.456% (inactive),–
COC(=O)c1sccc1NC(=O)c1ccc(Cl)cc1,-6.52% (inactive),–
CC(=O)c1cccc(-c2cnc3c(NC=O)cc(-c4cccc(C(=O)N(C)C)c4)cn23)c1,14.1% (inactive),–
Cc1nc(C(F)(F)F)ccc1C(=O)N1CCC1(C)C(=O)NS(=O)(=O)c1ccccc1 (stereo not given),2.14% (inactive),–
O=C(OCc1ccccc1)N1CCC2CC1c1ccc(-c3ccc4c(c3)OCO4)cc12 (stereo not given),-16% (inactive),–
COc1ccccc1Cc1c(-c2ccc(Cl)cc2)nc2ccc(Cl)cn12,-5.46% (inactive),–
O=[N+]([O-])c1cc(C(F)(F)F)ccc1NN=C1CCCC1,28.7% (inactive),–
CC(C)c1cc(C(N)=O)c(NC(=O)c2cccc(COc3ccc(Br)cc3)c2)s1,–,20.6 µM (active)
CCOc1ccc(NC(=O)C2CCCN(C(=O)Nc3ccccc3)C2)cc1 (stereo not given),–,14.6 µM (active)
O=C(c1ccc(Cn2cc([N+](=O)[O-])cn2)o1)N1CCCC1,-1.32% (inactive),–
CCOC(=O)C1CCN(C(=O)Nc2ccc(C)c(Cl)c2)CC1,-17.6% (inactive),–
COCCCNc1ccn2nc(-c3ccc(CC(C)C)cc3)cc2n1,-15% (inactive),–
COc1ccc(C(=O)NC2CC(C)(C)Cc3c2cnn3-c2ccccc2C)o1 (stereo not given),–,18.4 µM (active)
COC(=O)c1sccc1S(=O)(=O)N(CC(=O)Nc1ccc(C)c(F)c1)c1ccc(C)c(C)c1,-27.7% (inactive),–

SMILES,"activity change, negative = cytotoxicity",Potency
COc1cccc(C(=O)NC(=O)Nc2ccc(-c3cc(C(F)(F)F)nn3-c3ccccc3)cc2)c1,9.8% (inactive),–
Cc1ccc(Cc2c(-c3ccc(C)cc3)nc3c4ccccc4ccn23)cc1,2.79% (inactive),–
CSc1nc(Nc2ccc(F)cc2)cc(-c2ccccc2)n1,2.43% (inactive),–
C/C(CC(=O)NCc1ccc(Cl)cc1)=N\NC(=O)COc1ccc(C)cc1Br,–,8.2 µM (active)
COc1ccc(-c2c(C#N)cnc(C)c2C)c(O)c1OC,12% (inactive),–
Cc1cccc(OCC(=O)NCC(=O)N/N=C/c2ccc(N(C)C)cc2)c1,0.638% (inactive),–
CC1(C(=O)NS(=O)(=O)c2ccccc2)CCN1C(=O)C/C=C/c1ccccc1 (stereo not given),1.3% (inactive),–
S=c1[nH]c(-c2cccs2)cn1-c1ccccc1,-1.38% (inactive),–
Cc1ccc(C(=O)Nc2ccc(C(=O)O)cc2)cc1S(=O)(=O)Nc1ccccc1,1.49% (inactive),–
CCn1nc(C)c(/C=N/NC(=O)Cc2ccc(Cl)cc2)c1C,14.2% (inactive),–
OC(COc1ccccc1)CN1CCN(c2cccc(Cl)c2)CC1 (stereo not given),0.123% (inactive),–
C=Cc1ccc(C(=O)N2CCCC(CCC(=O)N3CCN(c4ccccn4)CC3)C2)cc1 (stereo not given),2.91% (inactive),–
O=C(Nc1cc2ccccc2oc1=O)C1CCCCC1,13.7% (inactive),–
CCNS(=O)(=O)c1ccc(CCC(=O)N2CCN(c3cc(Cl)ccc3C)CC2)cc1,–,14.6 µM (active)
CCC(=O)N1Cc2cc(C(=O)NCc3cccc(F)c3)nc(-c3cccc(C4=CCCC4)c3)c2[C@H]1CCO,5.37% (inactive),–
Cc1ccc2[nH]c(=O)c(COC(=O)c3ccccn3)cc2c1,–,16.4 µM (active)
O=C(COC(=O)c1ccccc1O)NCc1ccco1,27.6% (inactive),–
Cc1cc(NC(=O)CSc2nnnn2-c2ccc(F)cc2)no1,16.9% (inactive),–
CC(=O)c1c(C)[nH]c(C(=O)COC(=O)c2cccs2)c1C,0% (inactive),–
CN(Cc1ccc(C(F)(F)F)cc1)C(=O)[C@H]1O[C@@H](n2cnc3c(N)ncnc32)[C@H](O)[C@@H]1O,-2.71% (inactive),–
